The source of these data is PubChem BioAssay (NCI).

Compounds without any hit were thinned out: in the full panel of roughly 79,000, 15% have a hit. A number with no mark means an inactive call. Activity calls are given as the source filed them. Cut-off read from the data, not from the text of the source: active = growth inhibition above about 70%; inactive = the rest.

The nature of test [1]: NCI Yeast Anticancer Drug Screen. Data for the rad50 strain (AID 155).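 Note: 0% = growth of vehicle-only cultures of the same strain.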 Conditions: S. cerevisiae rad50 strain growth inhibition, active compounds read high; at 50.0 µM unless noted. Summed up:
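A DNA repair-deficient yeast mutant serves as the test organism; compound-induced growth inhibition is calculated against vehicle-treated cells.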

Test [2] is described as follows: NCI Yeast Anticancer Drug Screen. Data for the mec2-1 strain (AID 157). Conditions: S. cerevisiae mec2-1 strain, active compounds read high; at 50.0 µM unless noted. A digest of the protocol: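 Cells of the genetically defined mec2-1 yeast strain are incubated with test compound. Inhibition of growth is calculated against vehicle-treated controls.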
A short description of test [3]: NCI Yeast Anticancer Drug Screen. Data for the sgs1 mgt1 strain (AID 161).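 Note: 0% = growth of cultures given vehicle only.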 The note with it: S. cerevisiae sgs1 mgt1 strain, active compounds read high; at 50.0 µM unless noted. Summed up: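 Test agents were incubated with a DNA-repair-mutant yeast strain. Growth was then read and compared against vehicle-treated controls.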
Test [4] in a line: NCI Yeast Anticancer Drug Screen. Data for the cln2 rad14 strain (AID 165).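 Note: 0% = growth equal to vehicle treated cultures.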 Conditions: S. cerevisiae cln2 rad14 strain, active compounds read high; at 50.0 µM unless noted. Summed up: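 The screen exposed genetically defined yeast (cln2 rad14) to test compounds and scored growth inhibition relative to vehicle-treated controls.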
Test [5] can be described thus: NCI Yeast Anticancer Drug Screen. Data for the bub3 strain (AID 167). The note with it: S. cerevisiae bub3 mutant strain, active compounds read high; at 50.0 µM unless noted. Summed up:
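Inhibition values come from growth of compound-treated mutant yeast normalised to vehicle-treated controls.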

Test [6] in a line: NCI Yeast Anticancer Drug Screen. Data for the mlh1 rad18 strain (AID 175). The note with it: S. cerevisiae mlh1 rad18 strain growth inhibition, active compounds read high; at 50.0 µM unless noted. A digest of the protocol: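 Compound-treated yeast growth, normalised to vehicle controls. Strain bears defined DNA repair mutations.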

Regarding `OC(Cc1ccc2ccccc2n1)(C(F)(F)F)C(F)(F)F`, the growth inhibition is -53.8% in test [1]; -43.6% in test [2]; -37.4% in test [3]; -3.85% in test [4]; -29.9% in test [5]; -21.8% in test [6].
Take `CC1(C)CC[C@]2(C(=O)O)CC[C@]3(C)C(=CC[C@@H]4[C@@]5(C)CC[C@H](OC6OC(CO)C(O)C(O)C6O)C(C)(C)[C@@H]5CC[C@]43C)[C@@H]2C1` (some centres undefined): the growth inhibition was 76.2% (active) in test [1]; 74.8% (active) in test [2]; 47.9% in test [3]; 74.2% (active) in test [4]; 82.4% (active) in test [5]; 54.4% in test [6].
Turning to `O=C(O)c1cc([N+](=O)[O-])cc2c(=O)c3cnccc3[nH]c12`, the growth inhibition in test [1] was -23.6%; in test [2] it was -0.35%; in test [3] it was -1.95%; in test [4] it was -25.6%; in test [5] it was -8.5%; in test [6], -9.7%.
For the compound `Cc1cccc(NC(=O)Nc2ccccc2F)n1`, the growth inhibition in test [1] is -2.7%; in test [2] it was 5.65%; in test [3], -8.95%; in test [4], -26.9%; in test [5], -6.95%; in test [6], -12.1%.
Regarding `NC(=O)C(N)CC12CC3CC(CC(C3)C1)C2` (centres undefined), the growth inhibition in test [1] is -6%; in test [2], -18.2%; in test [3], -10.6%; in test [4], 17.7%; in test [5] it was 10.7%; in test [6], -4.7%.
`CCn1c2ccccc2c2cc(N=Nc3ccc4c(c3)c3ccccc3n4CC)ccc21`: the growth inhibition in test [1] is 44.5%; in test [2], 14.7%; in test [3], 19.9%; in test [4] it was 41.2%; in test [5], 45.2%; in test [6], 35.5%.
Take `CC(=O)Cc1ncn(-c2cc(C)on2)n1`: the growth inhibition was -9.4% in test [1]; -20.4% in test [2]; -18.1% in test [3]; 11.6% in test [4]; -1.45% in test [5]; -13.7% in test [6].
As to `CCN(CC)c1ccc(N=Nc2ccc(-c3nc4cccnc4o3)cc2)cc1`, the growth inhibition in test [1] was -21.4%; in test [2], -19.2%; in test [3], -22.9%; in test [4] it was -1.7%; in test [5], 2.15%; in test [6], -39.3%.
As to `CCN(CC)c1cc(C)c2cc(Cc3ccccc3)ccc2n1`, the growth inhibition is 35.2% in test [1]; 32.8% in test [2]; 23.9% in test [3]; 31.8% in test [4]; 65.1% in test [5]; 14.5% in test [6].
